Measurements published in PubChem BioAssay (NCATS).
Where “and” joins values, the source holds several entries; their conditions need not be identical. Identical values can stand only once. Inconclusive results are not listed. Entries that show only a call come without a potency. Calls of active or inactive are those of the source. Calls follow the shape of the dose curve; as a rule, active = well fitted curve in the direction sought with a large enough effect; inconclusive = small, poorly fitted or top-dose-only effect, or another doubt; inactive = no such curve, though single readings can be large; an effect the other way counts as inactive or inconclusive.

Columns and labels:
[1] = qHTS of pediatric cancer cell lines to identify multiple opportunities for drug repurposing: Confirmatory screen for RD cells (AID 1347124);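 also: cells exposed to compound for 48 h before viability readout; nearly all actives have a fitted effect of over 65% in size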; also: potency is read from the fitted curve at half-maximal effect
In short: (§1)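 Cells (500-1,000/well) in growth media were settled 5 h at 37 degrees C, then given compounds for 48 h. Viability was read as CellTiter-Glo luminescence. Primary runs used MIPE at 11 points (0.78 nM-46 µM) and NPC at 8 points (0.59 nM-46 µM); follow-ups used 11 points.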

[2] = qHTS of pediatric cancer cell lines to identify multiple opportunities for drug repurposing: Confirmatory screen for Rh18 cells (AID 1347125); also: nearly all actives have a fitted effect of over 55% in size; also: potency is read from the fitted curve at half-maximal effect
In short: as §1

[3] = qHTS of pediatric cancer cell lines to identify multiple opportunities for drug repurposing: Confirmatory screen for Rh30 cells (AID 1347126); also: nearly all actives have a fitted effect of over 55% in size; also: potency is read from the fitted curve at half-maximal effect
In short: as §1

[4] = system: Zika virus NS2B-NS3 protease; test: Primary screen GU AMC qHTS for Zika virus inhibitors (AID 1347154); also: nearly all actives have a fitted effect of over 70% in size; also: potency is read from the fitted curve at half-maximal effect
In short: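 Unlinked Zika NS2B hydrophilic domain/NS3 protease domain noncovalent complex (25 nM final) in 10 mM Tris-HCl pH 8.0, 0.01% Tween 20, with AMC peptide substrate. Fluorescence (ex 340, em 450 nm) change over 15 min, room temperature; percent inhibition fitted to 4-parameter Hill equation.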

[5] = system: Zika virus NS2B-NS3 protease (unlinked complex); test: Primary screen GU Rhodamine qHTS for Zika virus inhibitors: Unlinked NS2B-NS3 protease assay (AID 1347159); also: nearly all actives have a fitted effect of over 60% in size
In short: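 Noncovalent NS2B hydrophilic domain–NS3 protease domain complex (25 nM) preincubated 15 min at room temperature with compounds (up to 114 microM) in 10 mM Tris-HCl pH 8.0, 0.01% Tween 20; 1.5 microM Rhodamine110 substrate added, fluorescence change over 15 min fitted to Hill equation.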

[6] = qHTS of pediatric cancer cell lines to identify multiple opportunities for drug repurposing: Confirmatory screen for OHS-50 cells (AID 1347128);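 also: compound exposure lasted 48 h at 37 degrees C; nearly all actives have a fitted effect of over 55% in size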; also: potency is read from the fitted curve at half-maximal effect
In short: as §1

[7] = system: Zika virus NS2B-NS3 protease (unlinked); test: Optimization of GU AMC qHTS for Zika virus inhibitors: Unlinked NS2B-NS3 protease assay (AID 1347151); also: potency is read from the fitted curve at half-maximal effect; nearly all actives have a fitted effect of over 80% in size
In short: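 In this qHTS, compounds acted on 25 nM unlinked Zika NS2B–NS3 in pH 8.0 Tris/Tween buffer. Cleavage of an AMC peptide ran 15 min at room temperature, to about 20% conversion.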

| SMILES | Potency [1] | Potency [2] | Potency [3] | Potency [4] | Potency [5] | Potency [6] | Potency [7] |
| --- | --- | --- | --- | --- | --- | --- | --- |
| O=C(NCC1CN(c2ccc(N3CCOCC3=O)cc2)C(=O)O1)c1ccc(Cl)s1 (stereo not given) | inactive | inactive | inactive | inactive | inactive | – | – |
| Nc1[nH]c(=O)ncc1F | inactive | inactive | inactive | inactive | – | inactive | – |
| CCc1c2c(nc3ccc(OC(=O)N4CCC(N5CCCCC5)CC4)cc13)-c1cc3c(c(=O)n1C2)COC(=O)[C@]3(O)CC | – | 16.5 µM (active) | 5.85 µM (active) | 5.73 µM (active) | – | 2.61 µM (active) | – |
| COc1cc2nc(N3CCCN(C)CC3)nc(NC3CCN(Cc4ccccc4)CC3)c2cc1OC | 657 nM (active) | – | 0.147 µM (active) | 27.1 µM (active) | – | 18.5 µM (active) | 21.2 µM (active) |
| COC(=O)Nc1nc2ccc(S(=O)c3ccccc3)cc2[nH]1 (stereo not given) | 2610 nM (active) | inactive | inactive | inactive | – | 2.33 µM (active) | – |
| O=NN(CCCl)C(=O)NC1CCCCC1 | inactive | inactive | inactive | inactive | – | inactive | – |
| CC(C)(C)C(=O)OCOP(=O)(COCCn1cnc2c(N)ncnc21)OCOC(=O)C(C)(C)C | inactive | inactive | – | inactive | – | 16.5 µM (active) | – |
| Nc1nc(N)nc(-c2cc(Cl)ccc2Cl)n1 | inactive | inactive | inactive | inactive | – | inactive | – |
| CCOC(=O)c1ccc(C#Cc2ccc3c(c2)C(C)(C)CCS3)nc1 | inactive | inactive | – | 31.6 µM (active) and 21.5 µM (active) | – | inactive | – |
| CNCC[C@H](Oc1cccc2ccccc12)c1cccs1 | – | inactive | inactive | inactive | – | – | – |
